From PubChem BioAssay
Inconclusive results are not listed. Active and inactive are the calls of the source. Unless noted, no rule for the calls is given here.

Key:
[1] = hESC survival regulators, cell-based (AID 493140); conditions: human embryonic stem cell survival screen; stronger effect = higher value;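 also: cells exposed to compounds for four days before counting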
[2] = circadian clock period modulators, cell-based, LOPAC library, luminescence reporter (AID 2774); conditions: circadian reporter cells, at 7 µM, actives lie on both sides;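 also: values are relative to mean of DMSO wells on each plate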
[3] = system: Hepatitis C virus NS3 helicase; assay: HCV NS3 helicase inhibitors, primary screen, biochemical, fluorescence polarization, LOPAC1280 library (AID 687035; in the data active = inhibition above about 37%); conditions: Purified HCV NS3 helicase, Cy5-dT15 ssDNA binding fluorescence polarization; stronger effect = higher value; concentration not given here
[4] = Cy5 fluorescence quenching or enhancement artefacts, artefact control for HCV NS3 helicase inhibitor project, biochemical, LOPAC1280 (AID 687037); conditions: Cy5-DNA-NS3h complex fluorescence interference counterscreen
[5] = growth inhibition of DIPG glioma cells, dose response, cell-based, SU-DIPG-XIII, MIPE5.0, CellTiter-Glo, qHTS (AID 1347064; cut-off not given, nearly all actives have AC50 up to about 23 µM;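 as to AC50: cells exposed to compound for 48 hours before the viability read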); conditions: SU-DIPG-XIII viability, CellTiter-Glo ATP luminescence
[6] = JHH-DIPG-1 glioma cell viability, MIPE5.0 library, CellTiter-Glo luminescence, qHTS (AID 1347067; cut-off not given, nearly all actives have AC50 up to about 26 µM;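 also: cells exposed to compound for 48 hours before readout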); conditions: JHH-DIPG-1 glioma viability, CellTiter-Glo ATP luminescence
[7] = phospholipid biosynthesis inhibitors in animal cells, primary screen, cell-based, LOPAC library, screen 4 (AID 1347384); conditions: phospholipid biosynthesis inhibition screen, at 10 µM
[8] = target: Mitogen-activated protein kinase 7 (Homo sapiens) (UniProt Q13164); assay: ERK5 transactivation activators in reporter cells, primary screen, cell-based, HTS (AID 1508626;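 active = luciferase signal above three times the same-plate solvent-only control wells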;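 also: luciferase driven by Gal4-ERK5 fusion binding five Gal4 sites before minimal TATA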); conditions: HeLa Gal4-ERK5 transactivation, 18 h, at 5 µM, stronger effect = higher value
Sequence of Mitogen-activated protein kinase 7 (Homo sapiens) (Q13164 whole entry, looked up, the tested form may be a part): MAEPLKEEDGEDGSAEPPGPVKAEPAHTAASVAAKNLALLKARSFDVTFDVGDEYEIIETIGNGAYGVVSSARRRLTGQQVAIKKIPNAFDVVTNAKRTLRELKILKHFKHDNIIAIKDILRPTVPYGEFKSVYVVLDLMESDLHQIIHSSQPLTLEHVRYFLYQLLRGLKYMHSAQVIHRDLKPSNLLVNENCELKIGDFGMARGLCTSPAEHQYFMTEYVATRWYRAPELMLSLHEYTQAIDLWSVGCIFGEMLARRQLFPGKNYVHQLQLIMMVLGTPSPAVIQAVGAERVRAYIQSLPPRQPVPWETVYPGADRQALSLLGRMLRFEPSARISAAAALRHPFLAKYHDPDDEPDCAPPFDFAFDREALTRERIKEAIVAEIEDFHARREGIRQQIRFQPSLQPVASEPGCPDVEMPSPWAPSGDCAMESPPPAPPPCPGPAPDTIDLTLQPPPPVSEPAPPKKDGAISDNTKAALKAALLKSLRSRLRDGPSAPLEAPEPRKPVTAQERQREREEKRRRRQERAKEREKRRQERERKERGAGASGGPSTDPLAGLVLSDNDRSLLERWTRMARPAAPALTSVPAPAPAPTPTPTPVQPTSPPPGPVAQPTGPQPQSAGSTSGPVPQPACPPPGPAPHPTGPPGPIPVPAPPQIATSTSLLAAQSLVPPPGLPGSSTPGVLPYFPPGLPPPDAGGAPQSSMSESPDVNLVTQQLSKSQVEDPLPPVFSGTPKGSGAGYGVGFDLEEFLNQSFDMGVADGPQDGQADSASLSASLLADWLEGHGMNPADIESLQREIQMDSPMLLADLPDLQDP

[9] = growth inhibition of DIPG glioma cells, dose response, cell-based, SU-DIPG-IV, MIPE4.0, CellTiter-Glo, qHTS (AID 1347063; cut-off not given, nearly all actives have AC50 up to about 30 µM;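 also: compound exposure lasted 48 hours before the viability readout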); conditions: SU-DIPG-IV viability, CellTiter-Glo ATP luminescence
[10] = growth inhibition of DIPG glioma cells, dose response, cell-based, JHH-DIPG-1, MIPE4.0, CellTiter-Glo, qHTS (AID 1347062; cut-off not given, nearly all actives have AC50 up to about 27 µM;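 as to AC50: cells exposed to compound for two days before readout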); conditions: JHH-DIPG-1 viability, CellTiter-Glo ATP luminescence
[11] = viability loss in pontine glioma line – cell-based, SU-DIPG-XXV, MIPE5.0, CellTiter-Glo, qHTS, dose response (AID 1347065; cut-off not given, nearly all actives have AC50 up to about 26 µM;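 also: cells exposed to compound for 48 hours before ATP readout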); conditions: CellTiter-Glo ATP luminescence
[12] = modifiers of HSF1 nuclear foci, imaging, Selleck Cancer Library (AID 1347162; in the data active = plate-normalised HSF1 focus index below about 0.46); conditions: human cells, at 10 µM; SSMD: measured here: HSF1 foci SSMD mean; cell count: measured here: cell number; plate-normalised HSF1 focus index: stronger effect = lower value

## CCN1CCC[C@H]1CNC(=O)c1c(OC)ccc(Br)c1OC
[1]
  survival: 12.3 (inactive)

## Cc1ccc2c(c1)c1c3n2CCNC3CCC1 (centres undefined)
[1]
  survival: 11.2 (inactive)

## Cc1cc(C)c(/C=C2\C(=O)Nc3ccccc32)[nH]1
[2]
  period change: 0.375 h (inactive)
[3]
  inhibition: 6% (inactive)
[4]
  fluorescence ratio (interference): 1 (inactive)
[5]
  outcome: inactive
[6]
  outcome: inactive
[7]
  outcome: inactive

## COCC(=O)O[C@]1(CCN(C)CCCc2nc3ccccc3[nH]2)CCc2cc(F)ccc2[C@@H]1C(C)C
[2]
  period change: -0.16 h (inactive)
[3]
  inhibition: -2% (inactive)
[4]
  fluorescence ratio (interference): 1 (inactive)
[7]
  outcome: inactive

## CCOC(=O)c1cnc2c(cnn2CC)c1NN=C(C)C
[2]
  period change: 0.065 h (inactive)
[3]
  inhibition: -2% (inactive)
[4]
  fluorescence ratio (interference): 1 (inactive)
[7]
  outcome: inactive

## CN=C(NC#N)Nc1ccc(C2=NNC(=O)CC2C)cc1 (centres undefined)
[2]
  period change: 0.035 h (inactive)

## COc1ccc2c(c1OC)C(=O)O[C@@H]2[C@H]1c2c(cc3c(c2OC)OCO3)CCN1C
[2]
  period change: -0.03 h (inactive)
[1]
  survival: 2.92 (inactive)
[3]
  inhibition: -2% (inactive)
[4]
  fluorescence ratio (interference): 1 (inactive)
[7]
  outcome: inactive
[8]
  luciferase signal: 44 AU (inactive)

## OC(CN1CCC(Cc2ccc(F)cc2)CC1)c1ccc(Cl)cc1 (centres undefined)
[3]
  inhibition: -3% (inactive)
[4]
  fluorescence ratio (interference): 1 (inactive)
[9]
  outcome: inactive
[7]
  outcome: inactive

## CC[N+](CC)(CC)CCOc1ccc(/C=C/c2ccccc2)cc1
[3]
  inhibition: -3% (inactive)
[4]
  fluorescence ratio (interference): 1 (inactive)
[7]
  outcome: inactive

## CC(C)C(=O)c1c(C(C)C)nn2ccccc12
[2]
  period change: -0.095 h (inactive)
[3]
  inhibition: -1% (inactive)
[4]
  fluorescence ratio (interference): 1 (inactive)
[7]
  outcome: inactive

## c1cc(CN2CCCCC2)cc(OCCCNc2nc3ccccc3s2)c1
[2]
  period change: -0.085 h (inactive)
[3]
  inhibition: -2% (inactive)
[4]
  fluorescence ratio (interference): 1 (inactive)
[7]
  outcome: inactive

## CN1CCC[C@@H]1Cc1c[nH]c2ccc(CCS(=O)(=O)c3ccccc3)cc12
[7]
  outcome: inactive
[8]
  luciferase signal: 48 AU (inactive)

## CC[C@]1(O)C[C@H]2CN(CCc3c([nH]c4ccccc34)[C@@](C(=O)OC)(c3cc4c(cc3OC)N(C=O)[C@H]3[C@@](O)(C(=O)OC)[C@H](OC(C)=O)[C@]5(CC)C=CCN6CC[C@]43[C@@H]65)C2)C1
[10]
  AC50: 0.00526 µM (active)
[5]
  AC50: 0.332 µM (active)
[11]
  AC50: 0.0295 µM (active)
[6]
  AC50: 0.0295 µM (active)
[8]
  luciferase signal: 72 AU (inactive)

## Cc1ccc(=O)n(-c2ccccc2)c1
[2]
  period change: -0.085 h (inactive)
[3]
  inhibition: -4% (inactive)
[4]
  fluorescence ratio (interference): 1 (inactive)
[7]
  outcome: inactive

## CCOC(=O)[C@H](CCc1ccccc1)N[C@H]1CS[C@H](c2cccs2)CN(CC(=O)O)C1=O
[10]
  AC50: 0.59 µM (active)
[9]
  AC50: 1.87 µM (active)
[5]
  outcome: inactive
[11]
  outcome: inactive
[6]
  outcome: inactive

## CC(C)OC(=O)C(C(=O)OC(C)C)=C1SC=CS1
[10]
  outcome: inactive
[9]
  outcome: inactive

## Clc1ccc(Nc2nnc(Cc3ccncc3)c3ccccc23)cc1
[10]
  outcome: inactive
[5]
  outcome: inactive
[11]
  AC50: 20.9 µM (active)
[6]
  AC50: 18.6 µM (active)
[12]
  SSMD: 2.9
  cell count: 7070
  plate-normalised HSF1 focus index: 1.15 (inactive)

## CSCC[C@H](NC(=O)[C@H](Cc1c[nH]c2ccccc12)NC(=O)CCNC(=O)OC(C)(C)C)C(=O)N[C@@H](CC(=O)O)C(=O)N[C@@H](Cc1ccccc1)C(N)=O
[10]
  outcome: inactive
[9]
  outcome: inactive
[5]
  outcome: inactive
[11]
  outcome: inactive
[6]
  outcome: inactive

## CNCCC(Oc1ccccc1OC)c1ccccc1 (centres undefined)
[2]
  period change: -0.31 h (inactive)
[1]
  survival: 0.917 (inactive)
[3]
  inhibition: -6% (inactive)
[4]
  fluorescence ratio (interference): 0.9 (inactive)
[7]
  outcome: inactive

## O=C(NOCC1CC1)c1ccc(F)c(F)c1Nc1ccc(I)cc1Cl
[10]
  AC50: 16.6 µM (active)
[9]
  AC50: 20.9 µM (active)
[5]
  AC50: 3.32 µM (active)
[11]
  AC50: 2.35 µM (active)
[6]
  AC50: 1.86 µM (active)

## C[C@H]1C[C@H]2[C@@H]3CCC4=CC(=O)C=C[C@]4(C)[C@H]3C(=O)C[C@]2(C)[C@@]1(O)C(=O)CO
[10]
  outcome: inactive
[9]
  outcome: inactive
[11]
  outcome: inactive
[6]
  outcome: inactive

## O=C(O)C(=O)Nc1cccc(-c2nn[nH]n2)c1
[10]
  outcome: inactive
[9]
  outcome: inactive
[11]
  outcome: inactive
[6]
  outcome: inactive

## NS(=O)(=O)c1cc(Cl)c(Cl)c(S(N)(=O)=O)c1
[1]
  survival: 2 (inactive)
[10]
  outcome: inactive
[9]
  outcome: inactive
[11]
  outcome: inactive
[6]
  outcome: inactive

## CCN(CC)CCNC(=O)c1c(C)[nH]c(/C=C2\C(=O)Nc3ccc(F)cc32)c1C
[10]
  AC50: 10.8 µM (active)
[9]
  AC50: 9.59 µM (active)
[5]
  AC50: 7.42 µM (active)
[11]
  AC50: 4.17 µM (active)
[6]
  AC50: 3.72 µM (active)
[12]
  SSMD: -0.842
  cell count: 6750
  plate-normalised HSF1 focus index: 0.967 (inactive)
[7]
  outcome: inactive

## CCN[C@H]1C[C@H](C)S(=O)(=O)c2sc(S(N)(=O)=O)cc21
[1]
  survival: 14.7 (inactive)
[10]
  outcome: inactive
[9]
  outcome: inactive
[5]
  outcome: inactive
[11]
  outcome: inactive
[6]
  outcome: inactive
[12]
  SSMD: 2.68
  cell count: 6990
  plate-normalised HSF1 focus index: 1.14 (inactive)
